According to PubChem BioAssay AID1159580 (chemical genetic matrix, 2015):
About 2,000 (36%) of roughly 5,500 compounds were called active. Roughly 18% stayed inconclusive and do not appear here. This is one part of the list. Values without a mark were called inactive. Cut-off read from the data, not from the text of the source: active = normalized growth mostly below about 0.91 (no sharp cut-off); inconclusive = no clear call, values can overlap the other calls; inactive = mostly above about 0.92.

Experiment: chemical genetic growth profiling, strain panel (AID 1159580);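 note: tested at 20 µM; growth read once vehicle control cultures reached saturation at 30 °C; 1 = growth at the plate median or of vehicle wells; lower values mean less growth of the strain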
Settings: growth OD
[1] = S. cerevisiae deletion strains, locus YAL013W, strain DEP1, active compounds read low
[2] = S. cerevisiae deletion strains, locus YBR229C, strain ROT2, active compounds read low
[3] = S. cerevisiae deletion strains, locus YDL101C, strain DUN1, active compounds read low
[4] = S. cerevisiae deletion strains, locus YDR150W, strain NUM1, active compounds read low
[5] = S. cerevisiae deletion strains, locus YEL061C, strain CIN8, active compounds read low
[6] = S. cerevisiae deletion strains, locus YGR078C, strain PAC10, active compounds read low
[7] = S. cerevisiae deletion strains, locus YHR030C, strain SLT2, active compounds read low
[8] = S. cerevisiae deletion strains, locus YHR087W, strain rtc3, active compounds read low
[9] = S. cerevisiae deletion strains, locus YJR043C, strain POL32, active compounds read low
[10] = S. cerevisiae deletion strains, locus YJR075W, strain HOC1, active compounds read low
[11] = S. cerevisiae deletion strains, locus YKL190W, strain CNB1, active compounds read low
[12] = S. cerevisiae deletion strains, locus YLR039C, strain RIC1, active compounds read low
[13] = S. cerevisiae deletion strains, locus YLR058C, strain SHM2 (second series), active compounds read low
[14] = S. cerevisiae deletion strains, locus YLR085C, strain ARP6, active compounds read low
[15] = S. cerevisiae deletion strains, locus YLR262C, strain YPT6, active compounds read low
[16] = S. cerevisiae deletion strains, locus YML094W, strain GIM5, active compounds read low
[17] = S. cerevisiae deletion strains, locus YMR219W, strain ESC1, active compounds read low
[18] = S. cerevisiae deletion strains, locus YMR263W, strain SAP30, active compounds read low
[19] = S. cerevisiae deletion strains, locus YMR307W, strain GAS1, active compounds read low
[20] = S. cerevisiae deletion strains, locus YNL153C, strain GIM3, active compounds read low
[21] = S. cerevisiae deletion strains, locus YNL298W, strain CLA4 (second series), active compounds read low
[22] = S. cerevisiae deletion strains, locus YNL322C, strain KRE1, active compounds read low
[23] = S. cerevisiae deletion strains, locus YNR030W, strain Alg12, active compounds read low
[24] = S. cerevisiae deletion strains, locus YPL055C, strain LGE1, active compounds read low
[25] = S. cerevisiae deletion strains, locus YPL241C, strain CIN2, active compounds read low
[26] = S. cerevisiae deletion strains, locus YPR135W, strain CTF4, active compounds read low
[27] = S. cerevisiae strains, strain wild type, active compounds read low

CCOC(=O)c1nnc2cc(C)nn2c1C
normalized growth [1]: 0.981 | normalized growth [2]: 1.01 | normalized growth [3]: 0.98 | normalized growth [4]: 0.951 | normalized growth [5]: 1 | normalized growth [6]: 1 | normalized growth [7]: 1.01 | normalized growth [8]: 1 | normalized growth [9]: 0.987 | normalized growth [10]: 1.03 | normalized growth [11]: 0.995 | normalized growth [12]: 1.04 | normalized growth [13]: 1.01 | normalized growth [14]: 1 | normalized growth [15]: 1.06 | normalized growth [16]: 0.968 | normalized growth [17]: 1 | normalized growth [18]: 0.95 | normalized growth [19]: 0.989 | normalized growth (S. cerevisiae deletion strains, locus YNL128W, strain TEP1, active compounds read low): 1.01 | normalized growth [20]: 0.988 | normalized growth [21]: 1.03 | normalized growth [22]: 1 | normalized growth [23]: 1.03 | normalized growth [24]: 0.923 | normalized growth [25]: 0.986 | normalized growth [26]: 1 | normalized growth [27]: 1.02

CCn1nc(C)cc1C(=O)O
normalized growth [1]: 0.992 | normalized growth [2]: 1.01 | normalized growth [3]: 1.03 | normalized growth [4]: 0.914 | normalized growth [5]: 1.03 | normalized growth [6]: 1.02 | normalized growth [7]: 1.07 | normalized growth [8]: 1.01 | normalized growth (S. cerevisiae deletion strains, locus YJL187C, strain SWE1, active compounds read low): 1.02 | normalized growth [9]: 0.962 | normalized growth [10]: 1.02 | normalized growth [11]: 1.02 | normalized growth [12]: 1.1 | normalized growth [13]: 1.02 | normalized growth [14]: 1.3 [resistant] (active) | normalized growth [15]: 1.07 | normalized growth [16]: 1.02 | normalized growth [17]: 1.01 | normalized growth [18]: 0.987 | normalized growth [19]: 1.24 | normalized growth [20]: 1 | normalized growth [21]: 1.04 | normalized growth [22]: 0.999 | normalized growth [23]: 1.02 | normalized growth [24]: 0.931 | normalized growth [25]: 1.03 | normalized growth [26]: 0.994 | normalized growth [27]: 1.02
